Data reported in the supplement of paper PMC7411054.
Where a name gives a salt, the structure may show the parent alone.

How the values were obtained:
Assay in all cases: phenotypically active (imaging signature differs from DMSO and reproducible) at any of 0.3-9 uM (binary (1 = active, 0 = inactive)); higher = active
Settings in all cases: treatment time: 24 h
A549-ACTB-RAB5A = system: A549-ACTB-RAB5A
How it was run: (§1)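 After 24 h at 0.3, 1, 3 or 9 µM, with four wells per treatment, fifteen gene-edited A549, HepG2 and WPMY1 reporter lines carrying BFP, GFP and RFP/FusionRed were imaged live. Each well's live-cell features were expressed relative to solvent control wells. Deviation required ≥3 of 4 wells past the 95th percentile of control Euclidean distances, and reproducibility a median replicate Pearson correlation over the 95th percentile of non-replicates. Phenotypic activity rested on both.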

A549-CANX-COX4 = system: A549-CANX-COX4
How it was run: as §1

A549-GM130-SQSTM1 = system: A549-GM130-SQSTM1
How it was run: as §1

A549-TP53BP1-CLTA = system: A549-TP53BP1-CLTA
How it was run: as §1

A549-TUBA1B-RELA = system: A549-TUBA1B-RELA
How it was run: as §1

HepG2-ACTB-RAB5A = system: HepG2-ACTB-RAB5A
How it was run: as §1

HepG2-CANX-COX4 = system: HepG2-CANX-COX4
How it was run: as §1

HepG2-GM130-SQSTM1 = system: HepG2-GM130-SQSTM1
How it was run: as §1

HepG2-TP53BP1-CLTA = system: HepG2-TP53BP1-CLTA
How it was run: as §1

HepG2-TUBA1B-RELA = system: HepG2-TUBA1B-RELA
How it was run: as §1

WPMY1-ACTB-RAB5A = system: WPMY1-ACTB-RAB5A
How it was run: as §1

WPMY1-CANX-COX4 = system: WPMY1-CANX-COX4
How it was run: as §1

WPMY1-GM130-SQSTM1 = system: WPMY1-GM130-SQSTM1
How it was run: as §1

WPMY1-TP53BP1-CLTA = system: WPMY1-TP53BP1-CLTA
How it was run: as §1

WPMY1-TUBA1B-RELA = system: WPMY1-TUBA1B-RELA
How it was run: as §1

Measured: phenotypically active

CC[C@]12CCCN3CCc4c(n(c5ccccc45)[C@@](O)(C(=O)OC)C1)[C@@H]32 [Vincamine]
inactive: A549-ACTB-RAB5A 0 | A549-CANX-COX4 0 | A549-GM130-SQSTM1 0 | A549-TP53BP1-CLTA 0 | A549-TUBA1B-RELA 0 | HepG2-ACTB-RAB5A 0 | HepG2-CANX-COX4 0 | HepG2-GM130-SQSTM1 0 | HepG2-TP53BP1-CLTA 0 | HepG2-TUBA1B-RELA 0 | WPMY1-ACTB-RAB5A 0 | WPMY1-CANX-COX4 0 | WPMY1-GM130-SQSTM1 0 | WPMY1-TP53BP1-CLTA 0 | WPMY1-TUBA1B-RELA 0

O=C(O)c1cccc(C(=O)O)n1 [2,6-Pyridinedicarboxylic Acid]
inactive: A549-ACTB-RAB5A 0 | A549-CANX-COX4 0 | A549-GM130-SQSTM1 0 | A549-TP53BP1-CLTA 0 | A549-TUBA1B-RELA 0 | HepG2-ACTB-RAB5A 0 | HepG2-CANX-COX4 0 | HepG2-GM130-SQSTM1 0 | HepG2-TP53BP1-CLTA 0 | HepG2-TUBA1B-RELA 0 | WPMY1-ACTB-RAB5A 0 | WPMY1-CANX-COX4 0 | WPMY1-GM130-SQSTM1 0 | WPMY1-TP53BP1-CLTA 0 | WPMY1-TUBA1B-RELA 0

CC(C)(C(=O)O)c1ccc(C(O)CCCN2CCC(C(O)(c3ccccc3)c3ccccc3)CC2)cc1 (stereo not given) [fexofenadine]
inactive: A549-ACTB-RAB5A 0 | A549-CANX-COX4 0 | A549-GM130-SQSTM1 0 | A549-TP53BP1-CLTA 0 | A549-TUBA1B-RELA 0 | HepG2-ACTB-RAB5A 0 | HepG2-CANX-COX4 0 | HepG2-GM130-SQSTM1 0 | HepG2-TP53BP1-CLTA 0 | HepG2-TUBA1B-RELA 0 | WPMY1-ACTB-RAB5A 0 | WPMY1-CANX-COX4 0 | WPMY1-GM130-SQSTM1 0 | WPMY1-TP53BP1-CLTA 0 | WPMY1-TUBA1B-RELA 0

C[C@]12CC[C@@H]3c4ccc(O)cc4CC[C@H]3[C@@H]1CC[C@@H]2O [estradiol]
inactive: A549-ACTB-RAB5A 0 | A549-CANX-COX4 0 | A549-GM130-SQSTM1 0 | A549-TP53BP1-CLTA 0 | A549-TUBA1B-RELA 0 | HepG2-ACTB-RAB5A 0 | HepG2-CANX-COX4 0 | HepG2-GM130-SQSTM1 0 | HepG2-TP53BP1-CLTA 0 | HepG2-TUBA1B-RELA 0 | WPMY1-ACTB-RAB5A 0 | WPMY1-CANX-COX4 0 | WPMY1-GM130-SQSTM1 0 | WPMY1-TP53BP1-CLTA 0 | WPMY1-TUBA1B-RELA 0

COc1ccc(C2=N[C@H](c3ccc(Cl)cc3)[C@H](c3ccc(Cl)cc3)N2C(=O)N2CCNC(=O)C2)c(OC(C)C)c1 [Nutlin-3]
inactive: A549-ACTB-RAB5A 0 | A549-CANX-COX4 0 | A549-GM130-SQSTM1 0 | A549-TP53BP1-CLTA 0 | A549-TUBA1B-RELA 0 | HepG2-ACTB-RAB5A 0 | HepG2-CANX-COX4 0 | HepG2-GM130-SQSTM1 0 | HepG2-TP53BP1-CLTA 0 | HepG2-TUBA1B-RELA 0 | WPMY1-ACTB-RAB5A 0 | WPMY1-CANX-COX4 0 | WPMY1-GM130-SQSTM1 0 | WPMY1-TP53BP1-CLTA 0 | WPMY1-TUBA1B-RELA 0

CC(=O)NCCCS(=O)(=O)O [acamprosate]
inactive: A549-ACTB-RAB5A 0 | A549-CANX-COX4 0 | A549-GM130-SQSTM1 0 | A549-TP53BP1-CLTA 0 | A549-TUBA1B-RELA 0 | HepG2-ACTB-RAB5A 0 | HepG2-CANX-COX4 0 | HepG2-GM130-SQSTM1 0 | HepG2-TP53BP1-CLTA 0 | HepG2-TUBA1B-RELA 0 | WPMY1-ACTB-RAB5A 0 | WPMY1-CANX-COX4 0 | WPMY1-GM130-SQSTM1 0 | WPMY1-TP53BP1-CLTA 0 | WPMY1-TUBA1B-RELA 0

Cc1ccc(OCCSc2ncccn2)c(Br)c1 [ZLN 024 hydrochloride]
inactive: A549-ACTB-RAB5A 0 | A549-CANX-COX4 0 | A549-GM130-SQSTM1 0 | A549-TP53BP1-CLTA 0 | A549-TUBA1B-RELA 0 | HepG2-ACTB-RAB5A 0 | HepG2-CANX-COX4 0 | HepG2-GM130-SQSTM1 0 | HepG2-TP53BP1-CLTA 0 | HepG2-TUBA1B-RELA 0 | WPMY1-ACTB-RAB5A 0 | WPMY1-CANX-COX4 0 | WPMY1-GM130-SQSTM1 0 | WPMY1-TP53BP1-CLTA 0 | WPMY1-TUBA1B-RELA 0

NC(=O)C(c1ccccc1)(c1ccc(F)cc1)c1ccc(F)cc1 [senicapoc]
inactive: A549-ACTB-RAB5A 0 | A549-CANX-COX4 0 | A549-GM130-SQSTM1 0 | A549-TP53BP1-CLTA 0 | A549-TUBA1B-RELA 0 | HepG2-ACTB-RAB5A 0 | HepG2-CANX-COX4 0 | HepG2-GM130-SQSTM1 0 | HepG2-TP53BP1-CLTA 0 | HepG2-TUBA1B-RELA 0 | WPMY1-ACTB-RAB5A 0 | WPMY1-CANX-COX4 0 | WPMY1-GM130-SQSTM1 0 | WPMY1-TP53BP1-CLTA 0 | WPMY1-TUBA1B-RELA 0

CC(=O)OCC[N+](C)(C)C [acetylcholine]
inactive: A549-ACTB-RAB5A 0 | A549-CANX-COX4 0 | A549-GM130-SQSTM1 0 | A549-TP53BP1-CLTA 0 | A549-TUBA1B-RELA 0 | HepG2-ACTB-RAB5A 0 | HepG2-CANX-COX4 0 | HepG2-GM130-SQSTM1 0 | HepG2-TP53BP1-CLTA 0 | HepG2-TUBA1B-RELA 0 | WPMY1-ACTB-RAB5A 0 | WPMY1-CANX-COX4 0 | WPMY1-GM130-SQSTM1 0 | WPMY1-TP53BP1-CLTA 0 | WPMY1-TUBA1B-RELA 0

CC(C)(C)NCC(O)c1ccc(O)c(CO)c1 (stereo not given) [albuterol]
inactive: A549-ACTB-RAB5A 0 | A549-CANX-COX4 0 | A549-GM130-SQSTM1 0 | A549-TP53BP1-CLTA 0 | A549-TUBA1B-RELA 0 | HepG2-ACTB-RAB5A 0 | HepG2-CANX-COX4 0 | HepG2-GM130-SQSTM1 0 | HepG2-TP53BP1-CLTA 0 | HepG2-TUBA1B-RELA 0 | WPMY1-ACTB-RAB5A 0 | WPMY1-CANX-COX4 0 | WPMY1-GM130-SQSTM1 0 | WPMY1-TP53BP1-CLTA 0 | WPMY1-TUBA1B-RELA 0

CCCCCCOc1cc2c(cc1N(C)c1ncc(C(=O)O)cn1)C(C)(C)CCC2(C)C
inactive: A549-ACTB-RAB5A 0 | A549-CANX-COX4 0 | A549-GM130-SQSTM1 0 | A549-TP53BP1-CLTA 0 | A549-TUBA1B-RELA 0 | HepG2-ACTB-RAB5A 0 | HepG2-CANX-COX4 0 | HepG2-GM130-SQSTM1 0 | HepG2-TP53BP1-CLTA 0 | HepG2-TUBA1B-RELA 0 | WPMY1-ACTB-RAB5A 0 | WPMY1-CANX-COX4 0 | WPMY1-GM130-SQSTM1 0 | WPMY1-TP53BP1-CLTA 0 | WPMY1-TUBA1B-RELA 0
